Compound activity (PubChem BioAssay)
Neddylation inh = cullin neddylation inhibition. P61081+Q13564. TR-FRET cullin neddylation, biochemical. inhibition, % at 25 µM. 0.58% of 360,000 active. AID 651699; in the data active = inhibition above about 36%
A1 inh = inhibitors of the anti-apoptotic protein A1, read as caspase activation | MEF A1-2A-BIM cells, Caspase-Glo 3/7 luminescence, 3 h; percent of clofoctol response, vehicle zero | caspase activation, % (no concentration beside the values) | 0.066% of 330,000 active | AID 2462;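 active = over half of replicate activation scores above 10%, or exactly half above 10 with the replicate mean above 10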
INS-1E GSIS act = primary screen for activators of insulin secretion dependent on glucose, INS-1E cells, GLuc reporter luminescence. 0.61% of 370,000 active. INS-1E GLuc reporter insulin secretion, 2-3 h. activation, % at 16.6 µM. AID 743287;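 active = lowest replicate activation of at least 40%, so every replicate reaches that level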
Vif imaging = blocks HIV Vif function. HEK293T cells, Vif self-association by quenched fluorescence, imaging, 24 h. inhibition, % at 7.49 µM. 0.35% of 340,000 active. AID 602346; in the data active = inhibition above about 50%, passing the limit was not always enough
dFosB act-1 = enhances mouse delta FosB homodimer DNA binding; P13346; purified delta FosB, TAMRA-CDK5 oligo fluorescence polarization; percent of positive-control signal above neutral wells; activation, % at 25 µM; 0.99% of 340,000 active; AID 493131;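 active = mean activation above about 17%, with every replicate also reaching it, limit read from the data, passing the limit was not always enough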
Target sequence (P13346 whole entry, looked up): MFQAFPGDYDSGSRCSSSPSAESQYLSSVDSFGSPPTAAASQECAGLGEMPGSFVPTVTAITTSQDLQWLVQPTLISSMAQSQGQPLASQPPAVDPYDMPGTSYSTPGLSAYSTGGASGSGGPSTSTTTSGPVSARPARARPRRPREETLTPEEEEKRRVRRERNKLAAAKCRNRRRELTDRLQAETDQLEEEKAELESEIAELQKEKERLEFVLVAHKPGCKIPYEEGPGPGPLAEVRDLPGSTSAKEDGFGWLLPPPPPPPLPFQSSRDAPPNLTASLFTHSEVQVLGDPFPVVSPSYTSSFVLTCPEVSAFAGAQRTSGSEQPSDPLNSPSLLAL
dFosB act-2 = enhances mouse delta FosB homodimer binding to DNA | shares compounds with dFosB act-1 | purified delta FosB, TAMRA-CDK5 oligo fluorescence polarization; normalised: neutral wells 0, positive control 100 | activation, % at 24.9 µM | 2,400 tested, under 10 active;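 active = highest replicate activation at or above 34% and every replicate reaching that threshold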;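 also: higher polarization means more probe DNA bound by delta FosB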
A number is an active result. Sampled rows, rich in hits. Any-hit rate of the full collection: about 1.9%.

CCOc1ccc(-n2c(SCC(=O)N3CCc4ccccc43)nnc2-c2c[nH]c3ccccc23)cc1 was read as Neddylation inh inactive, A1 inh inactive, INS-1E GSIS act inactive, Vif imaging inactive, dFosB act-1 27 and dFosB act-2 inactive.
CCOC(=O)c1c(NC(=O)CSc2n[nH]c(-c3ccco3)n2)sc(C)c1C was read as Neddylation inh inactive, A1 inh inactive, INS-1E GSIS act inactive, Vif imaging inactive and dFosB act-1 inactive.
Screening O=C(NNC(=O)c1sc2cccc(Cl)c2c1Cl)Nc1ccccc1 returned Neddylation inh inactive, A1 inh inactive, INS-1E GSIS act inactive, Vif imaging inactive, dFosB act-1 75.5 and dFosB act-2 inactive.
For Cc1cnc(NC(=O)c2nn(C)cc2[N+](=O)[O-])s1 the results were Neddylation inh inactive, INS-1E GSIS act inactive, Vif imaging inactive and dFosB act-1 inactive.
`NNc1nc(Nc2ccc([N+](=O)[O-])cc2)nc(N2CCCCCC2)n1` gave Neddylation inh inactive, A1 inh inactive, INS-1E GSIS act inactive, Vif imaging inactive, dFosB act-1 67 and dFosB act-2 inactive.
For O=C(Nc1cc(Cl)ccc1-n1cncn1)c1cncc(Br)c1 the results were Neddylation inh inactive, A1 inh inactive, INS-1E GSIS act inactive, Vif imaging inactive and dFosB act-1 inactive.
COc1ccc(OC)c(NC(=O)C(C)OC(=O)c2cc3ccccc3[nH]2)c1 (stereo not drawn) was read as Neddylation inh inactive, INS-1E GSIS act inactive, Vif imaging inactive, dFosB act-1 19 and dFosB act-2 inactive.
COc1ccc(-c2ccc(SCC(=O)c3ccc(F)cc3)nn2)cc1OC was read as Neddylation inh inactive, A1 inh inactive, INS-1E GSIS act inactive, Vif imaging inactive and dFosB act-1 inactive.
`Cc1cc(C)c2nc3nc(C)c(C)cc3c(N)c2c1` gave INS-1E GSIS act inactive, Vif imaging inactive, dFosB act-1 26.0 and dFosB act-2 inactive.
Screening O=C([C@H]1[C@H](CO)[C@H]2Cn3c(cccc3=O)[C@@H]1N2C(=O)CC1CC1)N1CCc2ccccc2C1 returned INS-1E GSIS act inactive.
`Cc1cccc(Cn2c(=O)n(-c3ccc(CC(=O)NCc4ccco4)cc3)c(=O)c3sccc32)c1` gave Neddylation inh inactive, A1 inh inactive, INS-1E GSIS act inactive, Vif imaging inactive, dFosB act-1 49 and dFosB act-2 inactive.
Screening COC(=O)c1ccc(NC(=O)c2c(C(=O)Nc3ccccc3)sc3nc(C)cc(=O)n23)cc1 returned Neddylation inh inactive, A1 inh inactive, Vif imaging inactive, dFosB act-1 92 and dFosB act-2 inactive.
Screening N#Cc1ccc(C(=O)NC(=S)NC2CCCCC2)cc1 returned Neddylation inh inactive, A1 inh inactive, INS-1E GSIS act inactive, Vif imaging inactive and dFosB act-1 inactive.
For Cc1ccc(NC(=O)Cn2nnc(-c3ccccc3NC(=O)c3cccs3)n2)cc1 the results were Neddylation inh inactive, A1 inh inactive, Vif imaging inactive, dFosB act-1 47.7 and dFosB act-2 inactive.
O=C(NC1CCCCC1)C1COc2ccccc2O1 (stereo not drawn) was read as Neddylation inh inactive, A1 inh inactive, INS-1E GSIS act inactive, Vif imaging inactive and dFosB act-1 inactive.
Screening COc1ccc(NC(=O)Cn2ncn3nc(-c4ccc(OC)cc4)cc3c2=O)cc1 returned Neddylation inh inactive, A1 inh inactive, INS-1E GSIS act inactive, Vif imaging inactive, dFosB act-1 63.2 and dFosB act-2 inactive.
For CCN1Cc2c(/C=C/c3ccccc3)nc3ccc(OC)cc3c2N(c2cccc(Cl)c2)C1 the results were Neddylation inh inactive, A1 inh inactive, INS-1E GSIS act inactive, Vif imaging inactive, dFosB act-1 21 and dFosB act-2 inactive.
For O=C(CSc1nccn(-c2cccc(F)c2)c1=O)Nc1ccc(Cl)cc1F the results were Neddylation inh inactive, A1 inh inactive, INS-1E GSIS act inactive, Vif imaging inactive, dFosB act-1 21 and dFosB act-2 inactive.
`CCC(=O)N1[C@@H](CO)[C@H](c2ccccc2)C12CN(C(=O)c1ccc3c(c1)OCO3)C2` gave INS-1E GSIS act inactive.
`O=C(Cc1sc(-c2ccccc2Cl)nc1-c1ccccc1)Nc1ccc(F)cc1` gave Neddylation inh inactive, A1 inh inactive, Vif imaging inactive, dFosB act-1 25 and dFosB act-2 inactive.
`C[C@@H]1C(=O)N[C@H](c2ccc(F)cc2)CC=CC[C@H](C)Oc2ccccc2C(=O)N1C` (mixture of isomers) gave INS-1E GSIS act inactive.
N#C/C(=C\c1c(N2CCN(Cc3ccccc3)CC2)nc2ccccn2c1=O)S(=O)(=O)c1ccccc1 was read as Neddylation inh inactive, A1 inh inactive, INS-1E GSIS act inactive, Vif imaging inactive, dFosB act-1 32 and dFosB act-2 inactive.
Screening COc1ccc(S(=O)(=O)Nc2cccc(-c3ccc4nncn4n3)c2)cc1 returned Neddylation inh inactive, A1 inh inactive, INS-1E GSIS act inactive, Vif imaging inactive, dFosB act-1 21 and dFosB act-2 inactive.
Screening CCOc1cc(/C=N/O)cc(Br)c1OCc1ccc(Cl)cc1 returned Neddylation inh inactive, A1 inh inactive, Vif imaging inactive, dFosB act-1 32 and dFosB act-2 inactive.
CN(C)c1nc2sc3c(c2c(=O)n1C)CC(C)(C)OC3 was read as Neddylation inh inactive, A1 inh inactive, INS-1E GSIS act inactive, Vif imaging inactive and dFosB act-1 inactive.
O=C(Cn1c(=O)n(CC(=O)NCc2ccccc2)c2ccccc21)NCc1ccccc1 was read as Neddylation inh inactive, A1 inh inactive, dFosB act-1 24 and dFosB act-2 inactive.
`COc1cc2oc(-c3ccc(O)cc3)cc(=O)c2c(O)c1OC` gave Neddylation inh inactive, A1 inh inactive, Vif imaging inactive and dFosB act-1 inactive.
C[C@@H]1CN([C@H](C)CO)C(=O)c2cc(C3=CCCCC3)cnc2O[C@@H]1CN(C)C(=O)CN1CCOCC1 was read as INS-1E GSIS act inactive.
For CC(=O)Nc1ccc(SCC(=O)c2c(N)n(Cc3ccccc3)c(=O)n(C)c2=O)cc1 the results were Neddylation inh inactive, A1 inh inactive, INS-1E GSIS act inactive, Vif imaging inactive, dFosB act-1 17 and dFosB act-2 inactive.
For CN1c2ccc(Br)cc2[C@H]2[C@H](CCN2C(=O)Cc2ccccc2)[C@H]1CO the results were INS-1E GSIS act inactive.
`C/C(=N\NC(=O)CSc1nc2ccccc2o1)c1cccc(O)c1` gave Neddylation inh inactive, A1 inh inactive, INS-1E GSIS act inactive, Vif imaging inactive, dFosB act-1 25 and dFosB act-2 inactive.
`COc1ccc(NC(=O)CN(C)C(=O)c2cc(-c3ccc(Cl)cc3)nc3ccccc23)cc1` gave Neddylation inh inactive, A1 inh inactive, INS-1E GSIS act inactive, Vif imaging inactive and dFosB act-1 inactive.
